Where “and” joins values, the source holds several entries; their conditions need not be identical. Equal values may be shown once. This is part of a sample that, as a whole, favours compounds with a hit. Of some 83,000 tested, about 20% had one in any assay.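 The test compound was applied at a single concentration to cells in 96-well plates for 48 hours, and percent growth was recorded.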 Values without a mark were called inactive. Calls of active or inactive are those of the source. The calls were made as follows: active = growth percent below 10; inactive = the rest.
Each compound was assayed on MDA-MB-468 breast (assay: NCI-60 one-dose screen, 48 h (100 = growth as untreated, 0 = no growth, -100 = all killed)). Settings: 10 µM unless noted.

SMILES	growth
COc1cc(CSc2nc3ccc(Cl)cc3c(=O)n2-c2ccccc2)cc(OC)c1OC	57.4%
CCOC(=O)C1=C(c2ccccc2)N=C2N(c3ccccc3)N=C(C(C)=O)N2C1c1ccc(F)cc1 (stereo not given)	93.2%
S=c1[nH]nc(Cc2ccccc2)c(=S)[nH]1	94.7%
C[C@]12O[C@H](C[C@]1(O)CO)n1c3ccccc3c3c4c(c5c6ccccc6n2c5c31)CNC4=O	-47.5% (active)
CCC1=C[C@@H]2CN(C1)Cc1c([nH]c3ccccc13)[C@@](C(=O)OC)(c1cc3c(cc1OC)N(C)[C@H]1[C@@](O)(C(=O)OC)[C@H](OC(C)=O)[C@]4(CC)[C@@H]5C[C@@H]5CN5CC[C@]31[C@@H]54)C2	-31.7% (active)
O=C(c1ccccc1)C(Sc1ccccc1)c1ccccc1 (stereo not given)	88.7%
Nc1cc(N)c2cccnc2c1O	48.2%
NC(N)=N/N=C/c1ccc([N+](=O)[O-])cc1	85.5%
Cn1ccnc1C(=O)/C=C/c1ccc(C(=O)Nc2ccc(NC(=O)CCNC(=O)c3csc(Br)n3)cc2)cc1	48.4%
O=c1[nH]c(-c2ccccc2)nc(CN2CCCCC2)c1O	111%
C/C(=N\Nc1ccccc1)c1ccc(NC2=CC(=O)c3ccccc3C2=O)cc1	35.7%
C[N+]1(CCCCC[N+]2(C)CCCC2)CCCC1	117%
COc1ccc(/C(=C\c2cc(OC)c(OC)c(OC)c2)C(=O)N2CCNCC2)cc1	94.3%
NC1=NC2(CCCC2)N(c2ccc(S(=O)(=O)Nc3nccs3)cc2)C(N)=N1	90.7%
Cc1c(NC(=O)c2sc3nc4c(cc3c2N)CN(Cc2ccccc2)CC4)cccc1C(F)(F)F	-5.77% (active)
CCN(CC)Cc1cc2[nH]c3c4ccc(Cl)cc4ncc3c2cc1OC	-12.8% (active) and -25.8% (active)
COc1cc(-c2nn(-c3cccc(NC(=O)c4ccccc4)c3)cc2-c2ccncc2)ccc1Cl	-19.7% (active)
COc1ncc(-c2ccc3nc(N)n(-c4ccccc4C(F)(F)F)c(=O)c3c2)cc1S(=O)(=O)Nc1ccc(F)cc1F	-37.3% (active)
S=C(NCc1ccccc1)NCc1ccccc1	101%
O=C(CCc1nc2sc3c(c2c(=O)[nH]1)CCC3)NCc1cn(-c2ccccc2)nc1-c1ccccc1	83.6%

SMILES	growth
CCOC(=O)CC(=O)CSC1=NC2C(NN1)N(C)C(=O)N2C (stereo not given)	12.2%
CC(=O)Oc1ccccc1C(=O)Nc1ncc([N+](=O)[O-])s1	36.9%
CN(Cc1ccccc1)Cc1ccc([N+](=O)[O-])cc1I	93.3%
CC1(C)c2[nH]c3ccccc3c2C[C@]2(C)[C@H]3CC=C4[C@@H]5C[C@@](C)(C(N)=O)CC[C@]5(C)CC[C@@]4(C)[C@]3(C)CC[C@@H]12	21.7%
COc1cc(/C=C2\C(=O)N(Cc3ccc(Cl)cc3)c3ccccc32)cc(OC)c1OC	-18.3% (active)
CCc1cccc(C)c1NC(=O)c1sc2nc3c(cc2c1N)C(=O)CCC3	32.5%
NC(=O)SCC(=O)Nc1ccc(S(N)(=O)=O)cc1	91.4%
CN1C(=O)N(C)C2(c3ccccc3)OC(=S)NC12c1ccccc1 (stereo not given)	112%
CC1=C(/C=C/C(C)=C/C=C/C(C)=C/C(=O)Nc2ccc(O)cc2)C(C)(C)CCC1	30.1%
COc1cc2nc(Cc3ccc(C)cc3)[nH]c(=O)c2cc1OC	98.8%
COc1cc2ncnc(Nc3ccc(OCc4cccc(F)c4)c(Cl)c3)c2cc1NC(=O)C1CCCC1	-2.53% (active)
CN(C)CCCCC(C(=O)CBr)(c1ccccc1)c1ccccc1	-53.1% (active)
CCOC(=O)c1cnc(SCC)nc1SC#N	124%
CCN1C(=O)N(CC)C2C1NN=c1s/c(=C\c3ccccc3F)c(=O)n12 (stereo not given)	10.9%
CN(C)CCCn1c2c(c3ncccc3c1=O)C(=O)c1ccccc1-2	31.7%
CCn1c(=O)c(C(=O)NCCCO)c(O)c2ccccc21	112%
O=C1C(Cl)=C(Nc2cccc3cc4ccccc4nc23)C(=O)c2ccccc21	40.9%
CCOC(=O)CSc1nc2ccccc2c(=O)n1Cc1ccc(S(N)(=O)=O)cc1	105%
CCC(=O)C(CC)c1cccc(OC)c1 (stereo not given)	102%
O=C(Nc1ccc(I)cc1)c1cc([N+](=O)[O-])ccc1O	9.76% (active)

Source: PubChem BioAssay (NCI)
